Values joined by “and” are separate entries in the source; they are usually repeats but may differ in a detail not shown here. Equal entries are not always repeated. Some structures have more than one record in an assay (separate samples or runs), and their calls can disagree. Active and inactive are the calls of the source. How the source made its calls: active means hit-call score of the fitted dose curve at least 0.9, where 1 is the maximum; inactive means score below 0.9.
What was measured:
[1] = read-out: Human Leukocyte Antigen - DR isotype (HLADR), HLA-DRA (gene 3122); assay: BSK_BE3C_HLADR: BioMAP Diversity Plus: BE3C Assay for Human Leukocyte Antigen - DR isotype (HLADR) Biomarker Activity (AID 2283032); settings: primary human bronchial epithelial cells; actives raise or lower the signal
In short: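 Signal came from an ELISA for HLA-DR in human bronchial epithelial primary cells harvested 24 h after treatment; gain- and loss-of-signal fitting used DMSO controls as reference.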

[2] = read-out: Vascular cell adhesion molecule 1 (VCAM1), VCAM1 (gene 7412); assay: BSK_4H_VCAM1: BioMAP Diversity Plus: 4H Assay for Vascular cell adhesion molecule 1 (VCAM1) Biomarker Activity (AID 2283033); settings: primary human endothelial cells (HUVEC); actives raise or lower the signal
In short: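 Endpoint derived from bidirectional fitting against DMSO controls of VCAM-1 ELISA signal in umbilical vein endothelial cells sampled at 24 h following treatment.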

[3] = read-out: Interferon-gamma inducible Protein 10 (IP10), CXCL10 (gene 3627); assay: BSK_BE3C_IP10: BioMAP Diversity Plus: BE3C Assay for Interferon-gamma inducible Protein 10 (IP10) Biomarker Activity (AID 2283034); settings: primary human bronchial epithelial cells; actives raise or lower the signal
In short: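 Using primary human bronchial epithelial cultures, the assay captures IP-10 by ELISA one day (24 h) after exposure. Parallel SRB staining of total protein flags overt cytotoxicity. Fits run bidirectionally relative to DMSO.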

[4] = read-out: Monokine induced gamma interferon (MIG), CXCL9 (gene 4283); assay: BSK_BE3C_MIG: BioMAP Diversity Plus: BE3C Assay for Monokine induced gamma interferon (MIG) Biomarker Activity (AID 2283035); settings: primary human bronchial epithelial cells; actives raise or lower the signal
In short: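 MIG level was determined by ELISA after 24 h chemical treatment of primary human bronchial epithelial cells. Values were fitted bidirectionally with DMSO as the negative control and activity baseline.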

[5] = read-out: Transforming growth factor beta 1 (TGFb1), TGFB1 (gene 7040); assay: BSK_BE3C_TGFb1: BioMAP Diversity Plus: BE3C Assay for Transforming growth factor beta 1 (TGFb1) Biomarker Activity (AID 2283036); settings: primary human bronchial epithelial cells; actives raise or lower the signal
In short: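 In this human primary bronchial epithelial system, an ELISA quantified TGF-b1 one day after dosing. Endpoint changes in either direction were fitted relative to DMSO.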

[6] = read-out: urokinase plasminogen activator (uPA), PLAU (gene 5328); assay: BSK_BE3C_uPA: BioMAP Diversity Plus: BE3C Assay for urokinase plasminogen activator (uPA) Biomarker Activity (AID 2283038); settings: primary human bronchial epithelial cells; actives raise or lower the signal
In short: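 Using confluent primary human lung bronchial epithelial cultures, we dosed chemicals, waited 24 h, then ran a uPA ELISA, fitting bidirectionally against DMSO.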

[7] = read-out: Urokinase-type plasminogen activator receptor (uPAR), PLAUR (gene 5329); assay: BSK_BE3C_uPAR: BioMAP Diversity Plus: BE3C Assay for Urokinase-type plasminogen activator receptor (uPAR) Biomarker Activity (AID 2283039); settings: primary human bronchial epithelial cells; actives raise or lower the signal
In short: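 A uPAR ELISA serves as the readout, taken 24 h after treating primary human bronchial epithelial cells. Responses in either direction are fitted against DMSO, which defines baseline activity.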

[8] = read-out: Interleukin-6 (IL6), IL6 (gene 3569); assay: BSK_CASM3C_IL6: BioMAP Diversity Plus: CASM3C Assay for Interleukin-6 (IL6) Biomarker Activity for (AID 2283040); settings: primary human coronary artery smooth muscle cells; actives raise or lower the signal
[9] = read-out: Tissue plasminogen activator (tPA), PLAT (gene 5327); assay: BSK_BE3C_tPA: BioMAP Diversity Plus: BE3C Assay for Tissue plasminogen activator (tPA) Biomarker Activity (AID 2283041); settings: primary human bronchial epithelial cells; actives raise or lower the signal
In short: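 Bidirectional curve fitting relative to DMSO defined activity, with tPA detected by ELISA in chemically treated human bronchial epithelial primary cells at 24 hours.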

[10] = read-out: Interleukin-8 (IL8), CXCL8 (gene 3576); assay: BSK_CASM3C_IL8: BioMAP Diversity Plus: CASM3C Assay for Interleukin-8 (IL8) Biomarker Activity (AID 2283042); settings: primary human coronary artery smooth muscle cells; actives raise or lower the signal;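 further: IL-8 protein level quantified by ELISA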
[11] = read-out: Human Leukocyte Antigen - DR isotype (HLADR), HLA-DRA (gene 3122); assay: BSK_CASM3C_HLADR: BioMAP Diversity Plus: CASM3C Assay for Human Leukocyte Antigen - DR isotype (HLADR) Biomarker Activity (AID 2283043); settings: primary human coronary artery smooth muscle cells; actives raise or lower the signal;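 further: cell-surface HLA-DR protein level quantified by ELISA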
[12] = read-out: Macrophage colony-stimulating factor (MCSF), CSF1 (gene 1435); assay: BSK_CASM3C_MCSF: BioMAP Diversity Plus: CASM3C Assay for Macrophage colony-stimulating factor (MCSF) Biomarker Activity (AID 2283044); settings: primary human coronary artery smooth muscle cells; actives raise or lower the signal;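 further: M-CSF protein amount quantified by ELISA after 24 h exposure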
[13] = read-out: Low-density lipoprotein receptor (LDLR), LDLR (gene 3949); assay: BSK_CASM3C_LDLR: BioMAP Diversity Plus: CASM3C Assay for Low-density lipoprotein receptor (LDLR) Biomarker Activity (AID 2283045); settings: primary human coronary artery smooth muscle cells; actives raise or lower the signal;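 further: LDLR protein level on the cell surface quantified by ELISA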
[14] = read-out: Monocyte Chemoattractant Protein-1 (MCP1), CCL2 (gene 6347); assay: BSK_CASM3C_MCP1: BioMAP Diversity Plus: CASM3C Assay for Monocyte Chemoattractant Protein-1 (MCP1) Biomarker Activity (AID 2283046); settings: primary human coronary artery smooth muscle cells; actives raise or lower the signal;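 further: MCP-1 level quantified by ELISA 24 h after dosing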
[15] = BSK_CASM3C_Proliferation: Cell Proliferation Assessment in the BioMAP Diversity Plus: CASM3C Assay (AID 2283047); settings: primary human coronary artery smooth muscle cells;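 further: sulforhodamine B total protein stain as relative cell number at 560 nm; sub-confluent cells exposed 48 h before staining; fitted both ways against DMSO so gain or loss of cell number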
[16] = read-out: Monokine induced gamma interferon (MIG), CXCL9 (gene 4283); assay: BSK_CASM3C_MIG: BioMAP Diversity Plus: CASM3C Assay for Monokine induced gamma interferon (MIG) Biomarker Activity (AID 2283048); settings: primary human coronary artery smooth muscle cells; actives raise or lower the signal;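 further: MIG protein level measured by ELISA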
[17] = read-out: serum amyloid A (SAA), SAA1 (gene 6288); assay: BSK_CASM3C_SAA: BioMAP Diversity Plus: CASM3C Assay for serum amyloid A (SAA) Biomarker Activity (AID 2283049); settings: primary human coronary artery smooth muscle cells; actives raise or lower the signal;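 further: SAA protein level quantified by ELISA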
[18] = BSK_CASM3C_SRB: Viability Assessment in the BioMAP Diversity Plus: CASM3C Assay (AID 2283050); settings: primary human coronary artery smooth muscle cells;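 further: cells exposed to compound for 24 h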
[19] = read-out: Thrombomodulin, THBD (gene 7056); assay: BSK_CASM3C_Thrombomodulin: BioMAP Diversity Plus: CASM3C Assay for Thrombomodulin Biomarker Activity (AID 2283051); settings: primary human coronary artery smooth muscle cells; actives raise or lower the signal;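 further: thrombomodulin protein level measured by ELISA 24 h after dosing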
[20] = read-out: Plasminogen activator inhibitor-1 (PAI1), SERPINE1 (gene 5054); assay: BSK_BE3C_PAI1: BioMAP Diversity Plus: BE3C Assay for Plasminogen activator inhibitor-1 (PAI1) Biomarker Activity (AID 2283037); settings: primary human bronchial epithelial cells; actives raise or lower the signal
In short: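 PAI-1 biomarker levels in treated human bronchial epithelial cells are determined by ELISA at 24 h. Both increases and decreases relative to DMSO are fitted.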

Measured: AC50

C=CCC1=C(C)C(OC(=O)C2C(C=C(C)C)C2(C)C)CC1=O (centres undefined)
active: [1] 15.7 µM and 32.3 µM and 30.9 µM | [2] 31.6 µM [middle of 4 runs] | [3] 35 µM and 39 µM | [7] 0.223 µM | [11] 31.7 µM and 32 µM and 27.9 µM | [13] 16.8 µM and 21 µM | [15] 34.4 µM [middle of 4 runs] | [17] 4.17 µM | [19] 16.6 µM and 26.3 µM and 21 µM
inactive: [1] | [3] | [4] | [5] | [6] | [7] | [8] | [9] | [10] | [11] | [12] | [13] | [14] | [16] | [17] | [18] | [19]

COC(=O)C(C)Oc1ccc(Oc2ccc(Cl)cc2Cl)cc1 (centres undefined)
active: [1] 9.71 µM and 20 µM | [8] 32.6 µM
inactive: [1] | [2] | [3] | [4] | [5] | [6] | [7] | [8] | [9] | [10] | [11] | [12] | [13] | [14] | [15] | [16] | [17] | [18] | [19]

CC1COC(Cn2cncn2)(c2ccc(Oc3ccc(Cl)cc3)cc2Cl)O1 (centres undefined)
active: [1] 20 µM | [2] 32.2 µM | [3] 31.7 µM | [4] 29.3 µM | [20] 20 µM | [6] 20 µM | [7] 30.3 µM | [9] 27.4 µM | [15] 27.8 µM | [19] 16.1 µM
inactive: all other assays above

COc1cnc(OC)n2nc(NS(=O)(=O)c3c(OCC(F)F)cccc3C(F)(F)F)nc12
active: [13] 16.8 µM
inactive: [1] | [2] | [3] | [4] | [5] | [6] | [7] | [8] | [9] | [10] | [11] | [12] | [13] | [14] | [15] | [16] | [17] | [18] | [19]

COc1ccc(C(c2ccc(OC)cc2)C(Cl)(Cl)Cl)cc1
active: [1] 17.4 µM | [2] 25.1 µM | [3] 32.8 µM | [20] 14.3 µM | [8] 14 µM | [15] 15.1 µM | [18] 18.4 µM | [19] 13.1 µM
inactive: all other assays above

COc1nc(C)nc(NC(=O)NS(=O)(=O)c2ccccc2Cl)n1
active: [5] 0.29 µM | [14] 0.507 µM
inactive: [1] | [2] | [3] | [4] | [5] | [6] | [7] | [8] | [9] | [10] | [11] | [12] | [13] | [14] | [15] | [16] | [17] | [18] | [19]

Fc1ccc(Oc2ccnc3cc(Cl)cc(Cl)c23)cc1
inactive: [10] | [11] | [12] | [13] | [16] | [17]
active: [1] 24.3 µM | [2] 30.1 µM | [3] 28.7 µM | [4] 34.3 µM | [5] 32.9 µM | [20] 30.3 µM | [6] 36.5 µM | [7] 34.2 µM | [8] 11.4 µM | [9] 31.9 µM | [14] 30.6 µM | [15] 24.4 µM | [18] 23.7 µM | [19] 18.6 µM

COC(=O)C=C(C)OP(=O)(OC)OC
not listed: [20]
inactive: all other assays above

CNC(=S)S
active: [2] 22.4 µM | [7] 11.7 µM | [19] 9.42 µM
not listed: [20]
inactive: all other assays above

CCCCOC(=O)c1ccccc1C(=O)OCCCC
active: [12] 0.767 µM | [15] 34.9 µM | [19] 11 µM
inactive: [1] | [2] | [3] | [4] | [5] | [20] | [6] | [7] | [8] | [9] | [10] | [11] | [12] | [13] | [14] | [15] | [16] | [17] | [18] | [19]

CNC(=O)ON=CC(C)(C)SC
active: [17] 1.35 µM
inactive: all other assays above

Source: PubChem BioAssay (EPA / NIEHS)
